Data on 6 molecules can be found in PubChem BioAssay (NCATS).

The target in test [1] is Peroxisome proliferator-activated receptor delta (Homo sapiens) (UniProt Q03181). The test can be described thus: qHTS assay for small molecule agonists of peroxisome proliferator-activated receptor delta signaling (AID 588534; calls by dose curve;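 also: 0% = DMSO basal wells and 100% = positive control agonist at 10 µM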). The method, boiled down:
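Fluorescence from CCF4 substrate cleavage by beta-lactamase reporter, read 2 hrs at RT, measured agonist activity. Compounds were tested with 18 hrs exposure at 37 C. Concentration-response data fitted to Hill equation.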

The nature of test [2]: qHTS assay for small molecule antagonists of peroxisome proliferator-activated receptor delta signaling (AID 588535; active = well fitted inhibition curve with a large enough effect in the signal ratio, with a control signal flat, not every such curve was filed as active; the % refers to the signal ratio;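 as to max response: cells co-treated with a PPAR-delta agonist as stimulator during compound exposure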). The conditions noted are these: HEK293T PPARd-UAS-bla, beta-lactamase FRET ratio, 18 h; 460 nm channel. In a few lines: (§1)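 HEK293T PPAR-delta-UAS-bla cells, 4000/well, 2% charcoal/dextran FBS; 5 h 37 C; cpd titration; 18 h 37 C; CCF4 2 h RT; FI 460/530 nm; Hill fit → IC50, efficacy.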

In test [3] the target is Peroxisome proliferator-activated receptor delta (Homo sapiens) (UniProt Q03181). Described as above. The method, boiled down:
as §1

The target in test [4] is Peroxisome proliferator-activated receptor gamma (Homo sapiens) (UniProt P37231). Briefly: qHTS assay for small molecule agonists of peroxisome proliferator-activated receptor gamma signaling (AID 588536; active = well fitted curve in the direction sought with a large enough effect in the signal ratio, with a control signal flat, not every such curve was filed as active; the % refers to the signal ratio;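 also: 0% = DMSO basal wells and 100% = rosiglitazone at 2 µM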). In a few lines: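 GeneBLAzer PPAR-gamma-UAS-bla HEK293 cells in 1% charcoal/dextran-treated FBS medium were treated 16 h at 37 C with compounds. Beta-lactamase activity was read by CCF4 ratio (460/530 nm). Response was normalized to 2 uM rosiglitazone (100%) and DMSO, then Hill-fitted for EC50 and efficacy.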

Test [5] concerns the target Retinoic acid receptor RXR-alpha (Homo sapiens) (UniProt P19793). The test can be described thus: qHTS assay for small molecule agonists of retinoid X receptor alpha signaling (AID 588544; calls by dose curve;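 also: 0% = DMSO basal wells and 100% = reference agonist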).
The target of test [6] is Thyroid hormone receptor beta (Homo sapiens) (UniProt P10828). The test can be described thus: qHTS assay for small molecule agonists of thyroid hormone receptor beta signaling (AID 588545; calls by dose curve). In a few lines:
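In this cell-based screen, titrated compounds act on HEK 293 cells held in medium with 2% charcoal/dextran FBS, NEAA and pyruvate for 18 hrs at 37 C. Responses are expressed relative to T3 (10 nM) as 100% and basal DMSO as 0%.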

The nature of test [7]: qHTS assay for small molecule antagonists of retinoid X receptor alpha signaling (AID 588546; active = well fitted inhibition curve with a large enough effect in the signal ratio, with a control signal flat, not every such curve was filed as active; the % refers to the signal ratio;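 also: cells stimulated with 9-cis-retinoic acid as agonist; % is scaled to controls: 0 for no effect and ±100 for the full control effect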). Conditions: HEK293T RXRa-UAS-bla, beta-lactamase ratio, antagonist mode; measured here: W530 green channel, cytotoxicity proxy. The method, boiled down: (§2)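 Beta-lactamase reporter inhibition, read as CCF4 fluorescence ratio (ex 405, em 460/530 nm) after 2 h at RT. HEK293T UAS-bla cells, 2500/well, were stimulated with 9-cis-RA at 500 or 100 nM final alongside test compound for 18 h at 37 C.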

Test [8] addresses Retinoic acid receptor RXR-alpha (Homo sapiens) (UniProt P19793). The description is as above. The conditions noted are these: HEK293T RXRa-UAS-bla, beta-lactamase ratio, antagonist mode. The method, boiled down:
as §2

In test [9] the target is Thyroid hormone receptor beta (Homo sapiens) (UniProt P10828). The test can be described thus: qHTS assay for small molecule antagonists of thyroid hormone receptor beta signaling (AID 588547; active = well fitted inhibition curve with a large enough effect in the signal ratio, with a control signal flat, not every such curve was filed as active; the % refers to the signal ratio;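 also: cells stimulated with 0.4 nM T3 agonist during compound exposure; series mostly up to about 77 µM; % is scaled to controls: 0 for no effect and ±100 for the full control effect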). Conditions: TR-UAS-bla HEK293, beta-lactamase ratio, antagonist mode, 18 h. In a few lines: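 Inhibition of T3-driven (0.4nM final) beta-lactamase reporter activity was measured over 0.59 nM to 92 uM compound after 18 h at 37 C. The cells were GripTite HEK293 TR-UAS-bla in charcoal/dextran-stripped serum, with CCF4 ratio read-out and IC50 from Hill fits.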

A short description of test [10]: qHTS assay for small molecule activators of the p53 signaling pathway (AID 651743; active = well fitted activation curve with a large enough effect in the signal ratio, not every such curve was filed as active; the % refers to the signal ratio; also: series mostly up to about 92 µM; % of control where 0% means no effect). The conditions noted are these: HCT-116 p53RE-bla, beta-lactamase FRET ratio, 16 h; activation: stronger effect = higher value. In a few lines:
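Read-out is fluorescence intensity from the LiveBLAzer B/G FRET substrate, added for 2 hours at room temperature after HCT-116 p53RE-bla cells had been incubated with compounds for 16 hours at 37 C.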

Test [11] in a line: qHTS assay for environmental chemicals that activate the Aryl hydrocarbon Receptor (AhR) signaling pathway (AID 651777). Also: % of control where 0% means no effect; nearly all actives have a fitted effect of over 15% in size. Conditions: 1A2-DRE human hepatoma cells, luciferase, 24 h; activation: stronger effect = higher value. In a few lines: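 Reporter gene assay: hepatoma cells with DRE/CYP1A2-luciferase, 24 hr compound incubation at 37 C, 5% CO2, luminescence after One-Glo (30 min, RT).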

The target of test [12] is Peroxisome proliferator-activated receptor alpha (Homo sapiens) (UniProt Q07869). The test can be described thus: qHTS assay for small molecule agonists of the peroxisome proliferator-activated receptor alpha (PPARalpha) signaling pathway (AID 651778). Also: % of control where 0% means no effect. The conditions noted are these: PathHunter PPARalpha complementation, chemiluminescence, 6 h; max response: stronger effect = higher value. The method, boiled down:
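Chemiluminescence from complemented enzyme reported PPARalpha activation in cells after 6 hr of compound treatment at 37 C. The detection reagent was incubated for 60 min at room temperature, and compounds were scored as agonists.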

Test [13] can be described thus: qHTS assay for small molecule agonists of the antioxidant response element (ARE) signaling pathway measured by Nrf2-dependant transcriptional activity - cell viability counter screen (AID 720653; active = well fitted curve in the direction sought with a large enough effect in the repeat runs; an effect the other way counts as inactive or inconclusive; also: % is scaled to controls: 0 for no effect and ±100 for the full control effect). Conditions: ARE-bla HepG2 viability, CellTiter-Glo ATP luminescence, 16 h; max response: stronger effect = lower value. In a few lines:
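Cytotoxicity counter screen: intracellular ATP quantified by CellTiter-Glo luminescence in the same ARE-bla HepG2 plates, after 16 h compound exposure and a 2 h beta-lactamase substrate step.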

Test [14] can be described thus: qHTS assay for cell viability of the p53RE-bla HCT-116 cell line (AID 743292). Also: % is scaled to controls: 0 for no effect and ±100 for the full control effect; nearly all actives have a fitted effect of over 55% in size. In a few lines: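 ATP-based luminescence, 16 h compound exposure at 37 C, p53RE-bla HCT-116 cells at 4,000/well.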
Test [15] deals with Glucocorticoid receptor (Homo sapiens) (UniProt P04150). The test can be described thus: qHTS assay for small molecule agonists of glucocorticoid receptor signaling (AID 588532; active = well fitted curve in the direction sought with a large enough effect in the signal ratio, with a control signal flat; the % refers to the signal ratio;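 also: 100% = dexamethasone at 0.1 µM and 0% = DMSO only wells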). The conditions noted are these: HeLa MMTV-bla, beta-lactamase ratio, agonist, 18 h; activation: stronger effect = higher value, percent of dexamethasone control, DMSO zero. The method, boiled down:
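Agonist-mode qHTS: GRE-driven beta-lactamase in HeLa cells exposed 18 h to titrated compounds (up to 92 uM), then CCF4 ratio read after 2 h at RT; Hill-fitted EC50, efficacy relative to 0.1 uM dexamethasone.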

The nature of test [16]: qHTS assay for small molecule agonists of the antioxidant response element (ARE) signaling pathway measured by Nrf2-dependant transcriptional activity (AID 720636; active = well fitted curve in the direction sought with a large enough effect in the repeat runs; an effect the other way counts as inactive or inconclusive;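 also: HepG2 cells with an ARE-driven luciferase reporter; % of control where 0% means no effect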). In a few lines:
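Nrf2-dependent transcription is measured in ARE-luc HepG2 cells: compound is applied for 16 hr at 37 C after a 6 hr attachment period, and luciferase activity is quantified by luminescence using ONE-Glo.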

Test [17] is described as follows: qHTS assay for cell viability of HEK293 cells (AID 743288). Also: % is scaled to controls: 0 for no effect and ±100 for the full control effect; nearly all actives have a fitted effect of over 50% in size. Conditions: ATP luminescence (CellTiter-Glo), 18 h; max response: stronger effect = lower value. The method, boiled down:
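Environmental chemicals tested in qHTS format against parental HEK293 cells; 18 h treatment, 37 C; read-out ATP luminescence (CellTiter-Glo), 30 min RT development.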

In test [18] the target is Glucocorticoid receptor (Homo sapiens) (UniProt P04150). The test can be described thus: qHTS assay for small molecule antagonists of glucocorticoid receptor signaling (AID 588533; active = well fitted inhibition curve with a large enough effect in the signal ratio, with a control signal flat, not every such curve was filed as active; the % refers to the signal ratio;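 also: cells stimulated with 2 nM dexamethasone as agonist; % is scaled to controls: 0 for no effect and ±100 for the full control effect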). The method, boiled down: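 Antagonist-mode qHTS: compound titrations added to GRE-bla HeLa cells, then dexamethasone 2 nM final; 18 h, 37 C. CCF4 FRET fluorescence normalized to dexamethasone and DMSO; IC50 from Hill fit.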

Test [19] has as its target Nuclear receptor subfamily 1 group I member 2 (Rattus norvegicus) (UniProt Q9R1A7). The test can be described thus: qHTS assay for small molecule activators of the rat pregnane X receptor (rPXR) signaling pathway (AID 651751; call rule not given here; also: 0% is about no effect). The conditions noted are these: rPXR reporter cells, luciferase (One-Glo), 24 h.
Test [20] has as its target Estrogen receptor (Homo sapiens) (UniProt P03372). The test can be described thus: qHTS assay for small molecule agonists of estrogen receptor alpha signaling (AID 588514; calls by dose curve;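 also: 0% = vehicle only and 100% = reference agonist; nearly all actives have a fitted effect of over 70% in size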). In a few lines: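 Cells were plated at 5000/well, incubated 4 hrs at 37 C, dosed with compound titration series, incubated 18 hrs at 37 C, loaded with CCF4 dye for 2 hrs at RT, then fluorescence was read.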

SMILES strings stand for the structures. Results filed as inconclusive are left out. Calls of active or inactive are those of the source. Unless noted, calls follow the shape of the dose curve; as a rule, active = well fitted curve in the direction sought with a large enough effect; inconclusive = small, poorly fitted or top-dose-only effect, or another doubt; inactive = no such curve, though single readings can be large; an effect the other way counts as inactive or inconclusive.

Sequence of Glucocorticoid receptor (Homo sapiens) (P04150 whole entry, looked up): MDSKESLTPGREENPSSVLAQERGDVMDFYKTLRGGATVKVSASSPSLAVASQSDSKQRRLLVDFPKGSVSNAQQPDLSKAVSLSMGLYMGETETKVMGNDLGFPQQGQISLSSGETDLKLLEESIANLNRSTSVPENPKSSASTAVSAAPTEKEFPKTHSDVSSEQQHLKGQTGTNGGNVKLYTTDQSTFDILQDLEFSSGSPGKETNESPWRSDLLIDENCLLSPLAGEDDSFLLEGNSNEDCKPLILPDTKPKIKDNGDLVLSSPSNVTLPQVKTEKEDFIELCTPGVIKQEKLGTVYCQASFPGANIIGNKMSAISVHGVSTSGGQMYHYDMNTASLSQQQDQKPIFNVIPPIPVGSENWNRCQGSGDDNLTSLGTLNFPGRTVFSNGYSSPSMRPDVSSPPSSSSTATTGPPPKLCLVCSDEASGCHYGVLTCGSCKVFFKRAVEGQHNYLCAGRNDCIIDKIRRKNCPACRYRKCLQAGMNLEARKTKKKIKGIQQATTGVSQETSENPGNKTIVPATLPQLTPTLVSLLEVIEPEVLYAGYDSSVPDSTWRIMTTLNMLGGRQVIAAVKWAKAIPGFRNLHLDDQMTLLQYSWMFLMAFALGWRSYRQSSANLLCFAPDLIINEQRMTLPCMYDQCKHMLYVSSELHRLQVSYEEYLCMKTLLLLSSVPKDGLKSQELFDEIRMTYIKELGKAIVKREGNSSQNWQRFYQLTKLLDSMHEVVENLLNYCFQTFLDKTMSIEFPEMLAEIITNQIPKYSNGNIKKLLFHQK
Sequence of Retinoic acid receptor RXR-alpha (Homo sapiens) (P19793 whole entry, looked up): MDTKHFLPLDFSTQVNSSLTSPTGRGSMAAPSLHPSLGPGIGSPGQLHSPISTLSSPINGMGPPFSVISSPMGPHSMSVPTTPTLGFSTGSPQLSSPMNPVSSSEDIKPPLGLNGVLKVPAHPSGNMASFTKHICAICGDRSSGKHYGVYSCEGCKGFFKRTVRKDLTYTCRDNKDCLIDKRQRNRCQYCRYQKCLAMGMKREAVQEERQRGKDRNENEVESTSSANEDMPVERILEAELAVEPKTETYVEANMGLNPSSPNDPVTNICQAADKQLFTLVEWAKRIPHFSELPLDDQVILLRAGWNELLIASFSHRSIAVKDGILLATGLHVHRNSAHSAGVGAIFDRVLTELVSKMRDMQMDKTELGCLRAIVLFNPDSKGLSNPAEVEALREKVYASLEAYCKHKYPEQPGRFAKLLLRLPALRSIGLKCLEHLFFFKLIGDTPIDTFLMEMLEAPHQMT
Sequence of Thyroid hormone receptor beta (Homo sapiens) (P10828 whole entry, looked up): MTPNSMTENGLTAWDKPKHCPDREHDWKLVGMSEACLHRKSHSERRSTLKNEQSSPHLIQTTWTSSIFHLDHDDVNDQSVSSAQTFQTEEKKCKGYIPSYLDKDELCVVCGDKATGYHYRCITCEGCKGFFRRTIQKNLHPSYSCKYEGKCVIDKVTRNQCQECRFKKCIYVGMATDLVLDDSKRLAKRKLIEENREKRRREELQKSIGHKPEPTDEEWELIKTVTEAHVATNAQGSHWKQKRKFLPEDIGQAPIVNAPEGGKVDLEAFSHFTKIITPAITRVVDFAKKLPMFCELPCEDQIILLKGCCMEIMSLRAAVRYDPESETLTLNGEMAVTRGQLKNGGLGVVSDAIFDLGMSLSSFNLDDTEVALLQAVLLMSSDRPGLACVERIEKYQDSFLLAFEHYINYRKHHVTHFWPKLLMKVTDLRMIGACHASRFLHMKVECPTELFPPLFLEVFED
Sequence of Peroxisome proliferator-activated receptor alpha (Homo sapiens) (Q07869 whole entry, looked up): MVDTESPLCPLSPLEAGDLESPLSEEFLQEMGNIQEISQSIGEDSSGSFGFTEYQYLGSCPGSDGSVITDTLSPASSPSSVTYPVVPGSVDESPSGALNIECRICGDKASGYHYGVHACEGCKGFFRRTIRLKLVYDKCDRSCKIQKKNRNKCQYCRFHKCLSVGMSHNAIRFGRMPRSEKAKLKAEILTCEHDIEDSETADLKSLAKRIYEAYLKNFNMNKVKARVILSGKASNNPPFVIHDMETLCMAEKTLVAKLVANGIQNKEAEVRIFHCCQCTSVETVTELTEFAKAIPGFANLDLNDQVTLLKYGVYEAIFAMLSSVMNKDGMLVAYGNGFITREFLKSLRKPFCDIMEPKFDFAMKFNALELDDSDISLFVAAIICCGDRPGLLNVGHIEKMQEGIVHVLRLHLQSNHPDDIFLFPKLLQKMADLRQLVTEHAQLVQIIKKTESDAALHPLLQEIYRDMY
Sequence of Nuclear receptor subfamily 1 group I member 2 (Rattus norvegicus) (Q9R1A7 whole entry, looked up): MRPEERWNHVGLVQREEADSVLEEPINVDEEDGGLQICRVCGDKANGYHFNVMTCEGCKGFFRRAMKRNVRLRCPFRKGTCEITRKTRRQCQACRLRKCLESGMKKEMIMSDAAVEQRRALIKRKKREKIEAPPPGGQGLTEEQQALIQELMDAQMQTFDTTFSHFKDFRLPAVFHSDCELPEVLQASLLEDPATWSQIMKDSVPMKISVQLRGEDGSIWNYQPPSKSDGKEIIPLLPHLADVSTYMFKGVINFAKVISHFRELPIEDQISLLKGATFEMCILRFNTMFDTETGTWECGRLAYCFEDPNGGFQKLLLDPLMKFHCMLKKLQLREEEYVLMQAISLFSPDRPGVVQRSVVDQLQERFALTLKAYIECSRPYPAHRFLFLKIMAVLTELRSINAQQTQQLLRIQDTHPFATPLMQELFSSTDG
Sequence of Peroxisome proliferator-activated receptor delta (Homo sapiens) (Q03181 whole entry, looked up): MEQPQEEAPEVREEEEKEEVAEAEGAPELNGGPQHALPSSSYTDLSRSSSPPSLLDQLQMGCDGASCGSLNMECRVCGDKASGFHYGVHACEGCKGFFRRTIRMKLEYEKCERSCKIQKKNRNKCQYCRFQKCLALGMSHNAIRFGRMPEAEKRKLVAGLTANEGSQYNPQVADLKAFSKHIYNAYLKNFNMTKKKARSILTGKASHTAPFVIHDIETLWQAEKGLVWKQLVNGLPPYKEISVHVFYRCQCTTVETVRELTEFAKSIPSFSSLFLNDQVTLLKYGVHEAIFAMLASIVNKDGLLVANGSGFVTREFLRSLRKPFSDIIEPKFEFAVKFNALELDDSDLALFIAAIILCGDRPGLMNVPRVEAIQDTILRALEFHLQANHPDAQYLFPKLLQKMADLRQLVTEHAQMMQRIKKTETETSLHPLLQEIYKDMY
Sequence of Peroxisome proliferator-activated receptor gamma (Homo sapiens) (P37231 whole entry, looked up): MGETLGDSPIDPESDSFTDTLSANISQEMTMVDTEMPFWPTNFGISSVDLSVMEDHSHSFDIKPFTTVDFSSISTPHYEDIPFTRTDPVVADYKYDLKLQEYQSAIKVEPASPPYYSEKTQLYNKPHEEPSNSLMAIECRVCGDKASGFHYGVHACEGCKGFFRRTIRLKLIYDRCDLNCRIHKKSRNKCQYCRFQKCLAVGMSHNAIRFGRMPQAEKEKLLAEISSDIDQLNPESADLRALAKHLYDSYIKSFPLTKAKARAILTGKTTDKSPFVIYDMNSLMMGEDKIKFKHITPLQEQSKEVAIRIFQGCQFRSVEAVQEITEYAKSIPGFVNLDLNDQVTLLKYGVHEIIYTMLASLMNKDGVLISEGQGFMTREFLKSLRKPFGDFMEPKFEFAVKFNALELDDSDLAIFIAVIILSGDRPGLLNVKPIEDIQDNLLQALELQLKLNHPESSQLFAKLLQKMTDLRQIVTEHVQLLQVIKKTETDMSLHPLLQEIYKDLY
Sequence of Estrogen receptor (Homo sapiens) (P03372 whole entry, looked up): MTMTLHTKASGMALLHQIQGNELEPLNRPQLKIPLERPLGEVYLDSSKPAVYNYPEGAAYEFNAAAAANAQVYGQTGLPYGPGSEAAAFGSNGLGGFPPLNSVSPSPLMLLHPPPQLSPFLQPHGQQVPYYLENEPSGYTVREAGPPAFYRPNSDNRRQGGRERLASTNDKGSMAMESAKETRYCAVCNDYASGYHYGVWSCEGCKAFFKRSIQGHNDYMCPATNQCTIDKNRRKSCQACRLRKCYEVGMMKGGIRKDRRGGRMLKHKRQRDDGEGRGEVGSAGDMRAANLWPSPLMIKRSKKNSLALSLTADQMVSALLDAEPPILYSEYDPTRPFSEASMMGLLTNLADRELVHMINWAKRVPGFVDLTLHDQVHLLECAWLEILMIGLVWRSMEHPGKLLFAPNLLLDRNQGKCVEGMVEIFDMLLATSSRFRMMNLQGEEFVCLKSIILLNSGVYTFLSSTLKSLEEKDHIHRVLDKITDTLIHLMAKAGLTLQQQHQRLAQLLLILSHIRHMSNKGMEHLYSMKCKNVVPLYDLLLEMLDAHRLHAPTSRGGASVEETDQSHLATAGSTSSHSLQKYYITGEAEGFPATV

In the case of `CCOc1nc(C(Cl)(Cl)Cl)ns1`, the result in test [1] was inactive. Also, the max response was -34.9% in test [2]; -10.8% in test [7]; 3.55% (inactive) in test [8]; -0.167% (inactive) in test [12]; -1.82% (inactive) in test [13]. Also, the Potency entry in [3], in [4], in [5], in test [6] and in [14] was “inactive” throughout. The activity change % (negative = inhibition) in test [9] was 11.9% (inactive). The activation in test [10] was -0.297% (inactive); in test [11], 7.64% (inactive).
In the case of `Clc1ccc([C@@]2(Cn3cncn3)C[C@@H](Br)CO2)c(Cl)c1`, the activation is -12.1% (inactive) in test [15], -2.11% (inactive) in test [10] and 1.89% (inactive) in test [11]. Besides, the result in [1] was inactive. The max response in [2] is -0.908%; in test [7], -15.6%; in test [8], -32.6% (inactive); in test [12], -2.47% (inactive); in test [13] it was 2.35% (inactive); in test [17] it was -20.7% (inactive). Besides, the Potency result in [3], in [4], in test [6], in test [16] and in test [14] was “inactive” in each case. In addition, in test [9], the activity change % (negative = inhibition) is 11.5% (inactive).
Regarding `O=C(O)C(F)(F)C(F)(F)C(F)(F)C(F)(F)C(F)(F)F`, the activation was 4.09% (inactive) in [15], -4.82% (inactive) in test [10] and 0.455% (inactive) in test [11]. In addition, the Potency entry in test [18], in [3], in test [4], in test [5], in test [6] and in test [14] was “inactive” throughout. For the same molecule, the molecule was called inactive in [1]. The max response in test [2] is -15.9%; in test [7], 3.1%; in test [8], -23% (inactive); in test [12], 4.72% (inactive); in test [13], 3.24% (inactive); in test [17], -9.96% (inactive). The max response in test [19] is 2.05% (inactive). For the same molecule, the activity change % (negative = inhibition) in [9] is 8.21% (inactive).
`CCC/C(=N\OCC)C1=C(O)CC(CC(C)SCC)CC1=O` (stereo not given): the activation in test [15] is -6.86% (inactive); in test [10], -6.84% (inactive); in test [11], 1.24% (inactive). Moreover, the Potency entry in [18], in test [3], in test [4], in [5] and in [6] was “inactive” in each case. For the same molecule, the molecule was classed as inactive in test [1]. Moreover, the max response in test [2] is -49.6%; in test [7], -1.11%; in test [8], -23% (inactive); in [12], 0.062% (inactive); in [13], -2.32% (inactive); in [17], -13.8% (inactive). The max response in test [19] is 0.0341% (inactive).
`Cc1cc(Cl)ccc1OC(C)C(=O)O` (stereo not given): the Potency entry in test [20], in test [3], in [5], in [6], in test [16] and in test [14] was “inactive” each time. Further, in test [1], the molecule was classed as inactive. The max response in test [2] was 36.3%; in [7] it was -2.86%; in test [8], -2.46% (inactive); in test [12] it was 2.19% (inactive); in test [13], -3.1% (inactive); in [17], 0.82% (inactive). Besides, in [19], the max response was -0.122% (inactive). Also, the activity change % (negative = inhibition) in [9] was -3.04% (inactive). Moreover, the activation in test [10] is -1.95% (inactive); in [11], 0.794% (inactive).
For the molecule `CCSC(C)CC1CC(=O)C(/C(CC)=N/OC/C=C/Cl)=C(O)C1` (stereo not given), the activation was -3.59% (inactive) in [15] and -2.18% (inactive) in test [11]. The result in test [1] was inactive. In addition, the max response in [2] was 62.4%; in test [7], -6.58%; in test [8] it was 0.139% (inactive); in [12], 0.0996% (inactive); in test [13] it was -19.5% (inactive); in [17], -16.3% (inactive). The Potency result in test [3], in [4], in test [6] and in test [16] was “inactive” in each case. Also, the activity change % (negative = inhibition) in test [9] is -26.3% (inactive).
